# A number with no mark means an inactive call.
# Assays:
# [1] = system: Sporothrix brasiliensis CBS 133006; assay: growth inhibition relative to untreated control; higher = more growth inhibition (more antifungal activity), active = 80 or more; extreme values may be limits of the assay; details: 1 µM; 48 h
# Procedure, shortened: (§1)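 Library compounds at a final 1 μM were incubated with yeast-form cells of the reference isolates (1 x 10^5 CFU/ml) for 48 h at 35°C in 5% CO2. Growth was judged by inverted light microscopy and measured spectrophotometrically in quadruplicate runs. Values give percent growth inhibition relative to untreated cells.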
# [2] = system: Sporothrix schenckii ATCC 32286; assay: as above; details: 1 µM; 48 h
# Procedure, shortened: as §1
Structure (SMILES),growth inhibition [1],growth inhibition [2]
CCOc1ccc2cc(-c3nn(CC4CCN(C)CC4)c4ncnc(N)c34)ccc2c1,1.75%,15.8%
FC(F)(F)c1nnc2ccc(Cl)nn12,9.25%,14%
CCNC(=O)C(C)Nc1nc(-c2cccnc2)nc2sc(C)c(C)c12 (stereo not given),2.25%,16%
Clc1ccc(CN2CCN(C3=NCCN3)CC2)cc1Cl,18.8%,17%
CCOC(=O)c1noc(N)c1-c1ccccc1,16.5%,0%
O=C(Nc1ccnc(-c2cccnc2)n1)c1cc(C(F)(F)F)cc(C(F)(F)F)c1,2.5%,0%
COc1ccc(C2=NN(C3CCCCCC3)C(=O)[C@@H]3CC=CC[C@H]23)cc1OCCCCOc1ccc(-c2nnn[nH]2)cc1,2.5%,9.5%
C[C@H]1c2cccc(O)c2C(=O)C2=C(O)[C@]3(O)C(=O)C(C(N)=O)=C(O)[C@@H](N(C)C)[C@@H]3[C@@H](O)[C@@H]21,9.12%,10.5%
C[C@H](C(N)=O)N1CCCC[C@@H]1c1ccc(OCc2cccc(F)c2)cc1,0%,2%
CS(=O)(=O)c1ccccc1C(=O)N(Cc1ccccc1)c1ccccc1,13.2%,24%
Cc1cc(NCC(C)C)c2[nH]nc(-c3ccccc3)c2n1,4.5%,0.75%
CNC(=O)CNc1nc(-c2ccccn2)nc2scc(-c3ccccc3)c12,9.5%,3.75%
O=C(NC1CCCCC1)N1CCN(Cc2ccc3c(c2)OCO3)CC1,9.25%,17.2%
CC(C)(C)c1cc(C(=O)Nc2cccnc2)cc(C(=O)Nc2cccnc2)c1,6%,4%
COc1cccc(-n2nnnc2S(C)(=O)=O)c1,0%,22.8%
O=C(Nc1cccc(Cl)c1)c1cnc(N2CCN(c3ccncc3)CC2)c(Cl)c1,0.75%,1.5%
Cc1ccc2[nH]c(C3CCCNC3)c(-c3ccncc3)c2c1 (stereo not given),19%,7.75%
c1ccc2c(c1)CN(CC1CC1)CC1(CCN(Cc3c[nH]c4cnccc34)CC1)O2,1.25%,0%
Cc1cccc(Cn2ccc(NC(=O)c3ccc4c(c3)OCO4)n2)c1,7.5%,7.25%
Cc1nc(-c2ccccn2)nc(N(C)CCc2ccccc2)c1Cl,80.8% (active),34.8%
COc1ccccc1C(C)NCC(=O)Nc1cc(C(F)(F)F)ccc1Cl (stereo not given),9.75%,0%
COc1cc2ncnc(NC3CCN(Cc4ccccc4)CC3)c2cc1OC,8%,0%

Structure (SMILES),growth inhibition [1],growth inhibition [2]
O=C(Nc1nnc(-c2ccc(Cl)cc2)o1)c1cccc(C(F)(F)F)c1,100% (active),85.5% (active)
Nc1ncnc2c1ncn2C[C@@H](O)[C@@H](O)C(=O)O,5%,11.8%
CNC(=O)c1nn(C)c2c1C(C)(C)Cc1cnc(Nc3ccc(N4CCN(C)CC4)cc3)nc1-2,37.5%,1.25%
COc1ccc(N(CCc2cccc(C)n2)C(=O)C2CCCCC2)cc1,5.75%,0%
CCc1nc2ccc(Cl)cn2c1C(=O)NCc1ccc(N2CCC(c3ccc(OC(F)(F)F)cc3)CC2)cc1,10.2%,2.25%
CN1CCN(c2nccc3[nH]c(-c4cccc(F)c4)cc23)CC1,2.5%,19.5%
CCN(CC)S(=O)(=O)c1ccc(Cl)c(C(=O)Nc2ccc3nc(C)sc3c2)c1,0.5%,9.75%
Cc1cc(C(=O)Nc2ccc(-c3ccccc3)cc2)no1,1.75%,17%
COc1ccc(CN2CCOc3ccc(C(C)(O)CN(C)C)cc3C2)cc1C (stereo not given),1.25%,16%
O=C(NCCN1CCCC1)c1cc(NCCN2CCOCC2)nc2ccc(Cl)cc12,4.5%,0%
Cc1cc(OCC(=O)Nc2ccc(C(C)C)cc2)n(C)c(=O)c1C#N,3.5%,8%
c1ccc(C[C@@H]2CN(c3nccc(Oc4ccc(-n5ccnc5)cc4)n3)CCN2)cc1,10.2%,9.5%
NS(=O)(=O)c1cncc(-c2ccc3nccc(-c4cn[nH]c4)c3n2)c1,5.5%,2%
O=C(Nc1cccnc1)c1c(O)c2cccc3c2n(c1=O)CC3,19.5%,11.2%
COc1ccccc1CNC(=O)c1cc(C2CC2)nc2c1cnn2C(C)C,27.8%,0%
COc1ccc(-c2cncc3ccc(C(=O)NCCCn4ccnc4)nc23)cc1,16%,16.5%
COc1cc(OC)cc(C(=O)NCC2Cc3cc(Cl)cc(-c4ccncc4)c3O2)c1 (stereo not given),17.5%,2%
CC1CC1C(=O)NC1CCN(CC2(c3ccccc3)CCCCC2)CC1 (stereo not given),12.8%,20.5%
COc1ccc(N(CCc2cccc(C)n2)C(C)=O)cc1,0%,1.25%
COc1ccc(-c2cnc3ccc(N4CCCC4)nn23)cc1OC,21%,0%
CC(C)(C)n1nc(Cc2cccc3ccccc23)c2c(N)ncnc21,11%,0%
CC(C)(C)CN1C(=O)C(c2ccccc2)(c2ccccc2)N=C1N,17.8%,4.25%

Structure (SMILES),growth inhibition [1],growth inhibition [2]
CC(C)(C)c1ccc(N[C@@H]2CCCC[C@H]2NC(=O)c2ccco2)cc1,7.25%,0.75%
O=C(NCCc1c[nH]c2ccccc12)c1cc2ccccc2oc1=O,17.8%,4.5%
O=C(C1CCN(c2nnnn2-c2ccccc2)CC1)N1CCc2ccccc2C1,2.5%,3%
CCCCS(=O)(=O)Nc1ccc2cnn(C)c2c1,4.75%,1.75%
O=C(Nc1nnc(-c2ccc(Cl)s2)o1)c1ccc(Cl)s1,27.8%,42%
COC(=O)c1cccc2oc(-c3cccc(OC)c3NC(=O)c3cc(-c4ccccc4)on3)nc12,7.5%,0%
COc1ccc(-c2cc(NC(=O)c3ccc(F)cc3Cl)ccc2OC)cc1,0%,6.75%
COC(=O)C1=C(C)NC(C)=C(C(=O)OC(C)C)C1c1cccc2nonc12 (stereo not given),10.8%,11%
CC(C(=O)N1CCCC1)N1CCN(S(=O)(=O)c2ccc(C(C)(C)C)cc2)CC1 (stereo not given),37.5%,7%
COc1ccc(Nc2ccccc2NC(=O)c2ccc(O)nc2)cc1,14.2%,4.25%
O=C(CCC1CCCCC1)Nc1cccc(-c2nnc(-c3ccco3)o2)c1,2.5%,2.5%
O=C(Nc1ccc(N2CCNCC2)cc1)c1ccn2ncc(-c3cccc(Cl)c3)c2n1,12%,14.5%
O=C(Nc1nc(-c2ccccn2)cs1)c1cncn1-c1ccccc1,17.5%,15.2%
OC[C@H]1O[C@@H](n2c3ccc(Cl)cc3c3c(-c4cc5ccccc5o4)ncnc32)C(O)[C@H]1O (stereo not given in full),10.8%,18.8%
O=C(NCCN1CCCC1)c1cc(NCCCCN2CCC(F)(F)CC2)nc2ccc(Cl)cc12,2.75%,8.5%
O=C1Nc2ccc(Br)cc2C12NCCc1c2[nH]c2ccccc12 (stereo not given),18.8%,4.75%
CO[C@@H](C(=O)N1Cc2[nH]nc(NC(=O)c3ccc(N4CCN(C)CC4)cc3)c2C1)c1ccccc1,16.2%,1.5%
COc1cccc(CC(=O)N2CCC(n3c(C)nc4ccc(F)cc43)CC2)c1,7.5%,6.25%
Cc1ccc(S(=O)(=O)Nc2ccc(CN3CCN(C(=O)c4cccc(C#N)c4)CC3)cc2)cc1,2%,0.5%
CC(C)n1nc(-c2cc3c(Cl)cccc3[nH]2)c2c(N)ncnc21,15%,16.8%
COc1cc(Br)cc2cc(C(=O)Nc3cccc(C(F)(F)F)c3)c(=O)oc12,11.5%,6.75%

# Source: the supplement of paper PMC7556523
